For one assay, the system named is MKL-1. Nature of the assay: qHTS assay to identify novel small-molecules to repurpose for Merkel cell carcinoma treatment (AID 1296009). Also: nearly all actives have a fitted effect of over 60% in size. The conditions noted are these: MCC and control cell lines, CellTiter-Glo viability, 72 h; series mostly up to 46 µM. The essentials:
(§1)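 qHTS format: cells treated with library compounds in DMSO across 8 (NPC) or 11 (MIPE) concentrations. Readout after 72 hr at 37 degree celsius was CellTiter-Glo luminescence.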
(qHTS replaces the single test concentration by a dilution series.)

The subject of a further assay is MKL-2. The description is as above. The conditions noted are these: MCC and control cell lines, CellTiter-Glo viability, 72 h; series mostly up to 46 µM. A digest of the protocol: as §1
In general terms: ATP-based viability assays read luminescence as a measure of living cells.

A further assay relates to UISO. The description is as above. The conditions noted are these: MCC and control cell lines, CellTiter-Glo viability, 72 h; series mostly up to 46 µM. The essentials: as §1
For a further assay, the system named is WaGa. Described as above. The following applies: MCC and control cell lines, CellTiter-Glo viability, 72 h; series mostly up to 46 µM. A digest of the protocol:
as §1

Assay [1] can be described thus: Drug repurposing screens with cells derived from glioblastoma tumor samples (AID 1345199). Also: nearly all actives have a fitted effect of over 40% in size. The conditions noted are these: GBM patient neurospheres viability, ATP luminescence, 48 h. The essentials:
(§2)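 Four patient lines of CD133+ GBM neurospheres were screened at several concentrations; hits were retested in those lines plus three slower-growing GBM lines, using 48-hour treatment and ATP-based viability.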

In the next assay the test system is astro. The assay is described as above. The following applies: viability, ATP luminescence, 48 h; series mostly up to 45.9 µM. A digest of the protocol: as §2
For the next assay, the system named is C33A. Nature of the assay: Primary qHTS to identify gynecologic anti-cancer compounds using libraries of approved drugs and bioactive compounds (AID 1345084). Also: nearly all actives have a fitted effect of over 55% in size. The conditions noted are these: Gynecologic cancer cell panel viability, ATPlite luminescence, 48 h; series mostly up to 57.5 µM. A digest of the protocol:
(§3)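 Cells, 1,000 per well, plated 16 h, then exposed 48 h at 37 C to compounds. Viability by ATPlite luminescence after 15 min at room temperature.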

Another assay relates to CASKI. Described as above. The conditions noted are these: Gynecologic cancer cell panel viability, ATPlite luminescence, 48 h; series mostly up to 57.5 µM. The essentials:
as §3

For another assay, the system named is Es-2. Described as above. The conditions noted are these: Gynecologic cancer cell panel viability, ATPlite luminescence, 48 h; series mostly up to 57.5 µM. A digest of the protocol:
as §3

Another assay relates to HeLa. Described as above. The following applies: Gynecologic cancer cell panel viability, ATPlite luminescence, 48 h; series mostly up to 57.5 µM. A digest of the protocol:
as §3

The next assay has as its system Hek293T. Described as above. The conditions noted are these: Gynecologic cancer cell panel viability, ATPlite luminescence, 48 h, control line for the selectivity index; series mostly up to 57.5 µM. A digest of the protocol:
as §3

For the next assay, the system named is JEG-3. The description is as above. The following applies: Gynecologic cancer cell panel viability, ATPlite luminescence, 48 h; series mostly up to 57.5 µM. The essentials:
as §3

The next assay has as its system OV90. The description is as above. The following applies: Gynecologic cancer cell panel viability, ATPlite luminescence, 48 h; series mostly up to 57.5 µM. A digest of the protocol:
as §3

Another assay has as its system PA-1. The assay is described as above. The conditions noted are these: Gynecologic cancer cell panel viability, ATPlite luminescence, 48 h; series mostly up to 57.5 µM. The essentials:
as §3

For a further assay, the system named is Tov-21-G. The description is as above. The conditions noted are these: Gynecologic cancer cell panel viability, ATPlite luminescence, 48 h; series mostly up to 57.5 µM. The essentials:
as §3

The next assay deals with Tov112D. The assay is described as above. The conditions noted are these: Gynecologic cancer cell panel viability, ATPlite luminescence, 48 h; series mostly up to 57.5 µM. The essentials:
as §3

The next assay has as its system CAOV3. Described as above. The conditions noted are these: Gynecologic cancer cell panel viability, ATPlite luminescence, 48 h; series mostly up to 57.5 µM. The essentials:
as §3

Another assay relates to SKOV3. Described as above. The conditions noted are these: Gynecologic cancer cell panel viability, ATPlite luminescence, 48 h; series mostly up to 57.5 µM. The essentials: as §3
Where [2] appears, read: at 46.1 µM (top of the series), tumour line C.

We go through 16 molecules from PubChem BioAssay (NCATS).

Molecules are shown by their SMILES. Records with an inconclusive call do not appear. Values without a mark were called inactive. Active and inactive are the calls of the source. Calls follow the shape of the dose curve; as a rule, active = well fitted curve in the direction sought with a large enough effect; inconclusive = small, poorly fitted or top-dose-only effect, or another doubt; inactive = no such curve, though single readings can be large; an effect the other way counts as inactive or inconclusive.
% is scaled to controls: 0 for no effect and ±100 for the full control effect; potency is read from the fitted curve at half-maximal effect.

`CCC[C@H](N[C@@H](C)C(=O)N1[C@@H]2CCCC[C@H]2C[C@H]1C(=O)O)C(=O)OCC`: the Potency result with MKL-1, with MKL-2, with UISO, in the assay with WaGa and in the assay on astro was “inactive” throughout. The activity, negative = cell killing in assay [1] (at 45.9 µM (top of the series), tumour line B) was -14%; in [1] (at 45.9 µM (top of the series), tumour line D), -19.1%; in [1] (at 46 µM (top of the series), tumour line A) it was -33%; in assay [1] (setting [2]) it was -16.9%.

Regarding `CCCCn1c(=O)n(Cc2ccccc2F)c(=O)c2[nH]c(Cc3ccc(NC(C)=O)cc3)nc21`, the Potency result in the assay on MKL-1, in the assay on MKL-2, in the assay with UISO, in the assay with WaGa, with C33A and with CASKI was “inactive” throughout. The Potency result with Es-2, with HeLa, in the assay on Hek293T, with JEG-3, in the assay with OV90 and in the assay on PA-1 was “inactive” throughout. For the same molecule, the Potency result in the assay on Tov-21-G and in the assay with Tov112D was “inactive” in each case.

As for `CN(C)c1ccccc1CN1CCCN(Cc2ccccc2N(C)C)C1c1ccncc1`, the Potency entry in the assay on MKL-1, in the assay with MKL-2, with UISO and with WaGa was “inactive” throughout.

For `Cc1ccccc1C(C(=O)NC1CCCCC1)N(C(=O)CNc1ccc(C#N)cc1)c1cccc(F)c1` (stereo not drawn), the Potency result in the assay with MKL-1, with MKL-2, with UISO, in the assay with WaGa, in the assay with C33A and with CAOV3 was “inactive” in each case. For the same molecule, the Potency entry in the assay on CASKI, in the assay with Es-2, in the assay on HeLa, with Hek293T, in the assay on JEG-3 and in the assay on OV90 was “inactive” each time. For the same molecule, the Potency result in the assay with SKOV3, in the assay on Tov-21-G and in the assay with Tov112D was “inactive” in each case.

Consider `Cn1cnc(-c2cc3nccc(Oc4ccc(NC(=S)NC(=O)Cc5ccccc5)cc4F)c3s2)c1`, for which the Potency result with MKL-1, in the assay with MKL-2, in the assay with WaGa, with C33A, with CASKI and in the assay with Es-2 was “inactive” throughout. In addition, the Potency entry with Hek293T, with JEG-3 and with OV90 was “inactive” in each case. For the same molecule, the Potency with UISO is 18.7 µM (active).

With `CN1C(=O)C(Cc2c[nH]c3ccccc23)NC1=S` (stereo not drawn), the Potency result in the assay on MKL-1, in the assay on MKL-2, in the assay with UISO, in the assay on WaGa, with CAOV3 and in the assay with CASKI was “inactive” in each case. The Potency entry with Es-2, in the assay on HeLa, in the assay on Hek293T, in the assay on JEG-3, in the assay on OV90 and with PA-1 was “inactive” throughout. Besides, the Potency entry with SKOV3, with Tov-21-G and with Tov112D was “inactive” in each case.

For `CC(C)(OCc1nn(Cc2ccccc2)c2ccccc12)C(=O)O`, the Potency entry with MKL-1, in the assay with MKL-2, in the assay on UISO, with WaGa, with C33A and in the assay with CASKI was “inactive” in each case. Besides, the Potency result with Es-2, in the assay on HeLa, in the assay on Hek293T, in the assay on JEG-3, in the assay with OV90 and with PA-1 was “inactive” in each case. The Potency result in the assay with Tov-21-G and with Tov112D was “inactive” in each case.

Take `O=S(=O)(O)c1ccc2cc(N=Nc3cc(S(=O)(=O)O)c4cccnc4c3O)ccc2c1`: the Potency result in the assay on MKL-1, in the assay with MKL-2, in the assay on UISO, in the assay with WaGa, in the assay on C33A and in the assay with CASKI was “inactive” throughout. The Potency result in the assay on Es-2, with HeLa, in the assay on Hek293T, in the assay with JEG-3, in the assay with OV90 and in the assay on PA-1 was “inactive” throughout. The Potency result in the assay with SKOV3, with Tov-21-G and in the assay with Tov112D was “inactive” in each case.

As for `CN(C)c1nc(Cc2ccc(NC(=O)c3ccc(C(F)(F)F)cc3)cc2)nc(N(C)C)c1CC(=O)O`, the Potency result with MKL-1, in the assay with MKL-2, in the assay on UISO, with WaGa, in the assay on C33A and with CAOV3 was “inactive” each time. Besides, the Potency result with CASKI, in the assay on Es-2, with HeLa, in the assay with Hek293T, in the assay with JEG-3 and with OV90 was “inactive” each time. Besides, the Potency result in the assay on PA-1, in the assay on Tov-21-G and with Tov112D was “inactive” each time.

As for `C[C@@H](NC(=O)c1ncnc(N)c1Cl)c1ncc(C(=O)Nc2cc(C(F)(F)F)c(Cl)cn2)s1`, the Potency entry with MKL-1, in the assay on MKL-2, in the assay with UISO, in the assay with WaGa, in the assay on C33A and in the assay on CASKI was “inactive” each time. Further, the Potency entry in the assay with Es-2, with HeLa, in the assay with Hek293T, in the assay with JEG-3, in the assay with PA-1 and in the assay on Tov112D was “inactive” each time. Besides, the Potency in the assay with OV90 is 10 µM (active).

`CC1=C[C@@H]2[C@@H]([C@@H](O)C[C@@]3(C)[C@H]2C[C@@H](C)[C@]3(O)C(=O)CO)[C@@]2(C)Cc3cnn(-c4ccccc4)c3C=C12`: the Potency result with MKL-1, with MKL-2, with UISO, in the assay on WaGa and in the assay with CASKI was “inactive” in each case.

On to `Cc1cnc(Nc2cccc(CN3CCOCC3)c2)nc1Nc1cccc(S(=O)(=O)NC(C)(C)C)c1`, for which the Potency result in the assay with MKL-1, in the assay on MKL-2, in the assay on UISO, in the assay with WaGa, in the assay on C33A and in the assay on Es-2 was “inactive” throughout. The Potency entry with Hek293T, in the assay on JEG-3 and with OV90 was “inactive” in each case. For the same molecule, the Potency in the assay with SKOV3 is 0.794 µM (active).

For `c1ccc(-c2oc3ncnc(NC[C@@H]4CCCO4)c3c2-c2ccccc2)cc1`, the Potency result in the assay with MKL-1, in the assay on MKL-2, with UISO, with WaGa, in the assay on C33A and with CAOV3 was “inactive” each time. The Potency entry in the assay on CASKI, in the assay on Es-2, in the assay with HeLa, in the assay with Hek293T, in the assay on JEG-3 and in the assay with OV90 was “inactive” each time. The Potency entry with PA-1, in the assay on SKOV3 and in the assay with Tov-21-G was “inactive” each time.

Take `CN1c2ccccc2C(=O)N2CCc3c([nH]c4ccccc34)C21` (stereo not drawn): the Potency entry with MKL-1, in the assay with MKL-2, in the assay on UISO and in the assay with WaGa was “inactive” each time. The Potency is 7.08 µM (active) in the assay with CASKI; 14.1 µM (active) in the assay on Es-2; 7.94 µM (active) in the assay on HeLa; 3.98 µM (active) in the assay on JEG-3; 7.08 µM (active) in the assay with PA-1; 8.91 µM (active) with Tov-21-G. Further, the Potency with Tov112D was 3.55 µM (active).

Turning to `CC1CCN(c2cc(N3CCN(C)CC3)ccc2NC(=O)c2cc(C#N)c[nH]2)CC1`, the Potency entry in the assay with MKL-1, in the assay with MKL-2, with UISO, in the assay with WaGa, in the assay with C33A and in the assay on CASKI was “inactive” each time. Besides, the Potency entry with Es-2, in the assay with HeLa, with Hek293T, in the assay with JEG-3, in the assay on OV90 and in the assay on PA-1 was “inactive” in each case. Besides, the Potency entry in the assay with SKOV3, in the assay on Tov-21-G and in the assay with Tov112D was “inactive” in each case.

With `Fc1ccc(C(c2ccc(F)cc2)N2CCN(CC=Cc3ccccc3)CC2)cc1`, the Potency entry with MKL-1, in the assay on MKL-2, in the assay with UISO and with WaGa was “inactive” in each case. In [1] (setting [2]), the activity, negative = cell killing was -6.32%. Also, the Potency in [1] (tumour line A) was 2.82 µM (active); in assay [1] (tumour line D) it was 11.2 µM (active); with astro, 35.5 µM (active).
